SMN2 splice up = SMN2 splice variant enhancement. 210,000 compounds, 2.8% hits. HEK293 SMN2-luciferase splicing reporter, luminescence, 30-36 h. Potency, µM (highest dose often 46.1 µM), hits mostly activators; further: nearly all actives have a fitted effect of over 55% in size
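HEK293 cells carry an SMN2 […]–luciferase reporter in which exon 7 inclusion puts luciferase in frame. Cells were plated 10-12 h before compound addition, then incubated 30-36 h at 37C. ONE-Glo luminescence was read; sodium butyrate at 4.5 mM final served as control.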
Rab9 prom act = Rab9 promoter activation; Huh7 Rab9 promoter-luciferase reporter, luminescence, 24 h; Potency, µM (series often up to 9.22 µM), actives largely listed as activators; 320,000 compounds, 2.8% hits; further: nearly all actives have a fitted effect of over 60% in size
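Luminescence read-out: Huh7 cells stably expressing Rab9-luciferase, treated 24 h with compound at 37 °C, then lysed with luciferase reagent for 10 min at ambient before reading.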
ELG1 repair inh = inhibitors of ELG1-dependent DNA repair in HEK293T cells; Potency, µM (series often up to 46.1 µM), usual class: inhibitors; 330,000 compounds, 2.3% hits; HEK293T ELG1-luciferase reporter, luminescence, 16 h; DNA damage induced by 5-fluorouridine; further: nearly all actives have a fitted effect of over 55% in size
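Overnight (16 hr) co-exposure of 2,000 cells/well to 5-fluorouridine and compound at 37 °C preceded detection. Luciferase was quantified via ONE-Glo luminescence; loss of signal denotes inhibition.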
NPC1 promoter act = activates the NPC1 promoter | Huh7 NPC1 promoter luciferase reporter, 24 h | Potency, µM (titrated, usually from 9.22 µM), hits mostly activators | 320,000 compounds, 2.4% hits; further: nearly all actives have a fitted effect of over 60% in size
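Quantitative HTS used a cell-based reporter: Huh7 cells stably bearing the NPC1 promoter upstream of luciferase were treated with compounds for 24 h, and promoter activation was read as luminescence.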
FLuc counter = inhibits or activates purified firefly luciferase, miR-21 counter-screen; P08659; purified FLuc, Km substrates, luminescence inhibition; Potency, µM (highest dose often 57.5 µM), actives largely listed as inhibitors; 360,000 compounds, 6.9% hits; AID 588342; further: nearly all actives have a fitted effect of over 55% in size
Target sequence (P08659 whole entry, looked up): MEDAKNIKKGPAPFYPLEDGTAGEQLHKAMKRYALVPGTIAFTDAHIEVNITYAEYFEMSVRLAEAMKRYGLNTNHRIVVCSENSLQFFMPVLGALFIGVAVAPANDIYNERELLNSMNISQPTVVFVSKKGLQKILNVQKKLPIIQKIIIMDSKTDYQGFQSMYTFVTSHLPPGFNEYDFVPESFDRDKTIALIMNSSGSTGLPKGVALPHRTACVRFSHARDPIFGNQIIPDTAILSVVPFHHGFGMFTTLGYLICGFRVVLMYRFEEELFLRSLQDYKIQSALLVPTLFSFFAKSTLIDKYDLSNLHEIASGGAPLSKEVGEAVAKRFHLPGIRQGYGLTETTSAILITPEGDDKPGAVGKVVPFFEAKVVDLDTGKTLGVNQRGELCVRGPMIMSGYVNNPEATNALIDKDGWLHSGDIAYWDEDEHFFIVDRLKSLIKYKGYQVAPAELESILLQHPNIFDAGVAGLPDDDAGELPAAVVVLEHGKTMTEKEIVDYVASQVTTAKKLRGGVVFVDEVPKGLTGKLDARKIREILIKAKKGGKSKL
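Biochemical qHTS of compounds, final roughly 60 µM downward over six points, against 10 nM purified firefly luciferase using Km concentrations of substrates (10 uM D-luciferin, 10 uM ATP) in Tris acetate pH 7.5 buffer; luminescence output.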
ELG1 genotoxic = inducers of genotoxicity in HEK293T ELG1-luciferase cells; HEK293T ELG1-luciferase reporter, luminescence, 16 h; Potency, µM (doses to about 46 µM), hits mostly activators; 330,000 compounds, 1.3% hits; AID 504466; further: nearly all actives have a fitted effect of over 60% in size
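Genotoxicity was scored as increased ELG1-luciferase reporter signal, measured by ONE-Glo luminescence (30 min, room temperature). Compound or vehicle exposure of the HEK293T reporter cells lasted 16 hr at 37°C.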
Numbers stand for hits; i = inactive; ? = inconclusive; nt = not tested or not shown; [ ] = dose if it differs, or a comment. Hits are enriched below; roughly 9.4% of the tested compounds scored in any of these assays. The call rests on the fitted dose curve; in most records, active means well fitted curve in the direction sought with a large enough effect; inconclusive means small, poorly fitted or top-dose-only effect, or another doubt; inactive means no such curve, though single readings can be large; an effect the other way counts as inactive or inconclusive.

SMILES	SMN2 splice up	Rab9 prom act	ELG1 repair inh	NPC1 promoter act	FLuc counter	ELG1 genotoxic
COc1ccc2c(c1)CC/C(=C\C=C\c1ccccc1)C2=O	?	i	?	i	2.7µM	i
O=C(NCCCCNC(=O)c1cccs1)c1cccs1	i	i	i	i	i	i
CCCCOc1ccc(-c2nnc(-c3cc[n+](C)cc3)o2)cc1	nt	i	i	i	i	i
COC(=O)c1sccc1N/N=C/c1cccc(OC)c1O	0.562µM	3.16µM	?	3.55µM	0.953µM	?
Cc1ccc(NC(=O)c2cncc(Br)c2)c(O)c1	?	?	i	?	17µM	i
COc1ccc2cc3c(N)nn(C(=O)Cc4c[nH]c5ccccc45)c3nc2c1	nt	i	1.46µM	i	?	i
Oc1ccc2c(c1)OCO2	i	nt	nt	nt	nt	nt
Cc1nc(N2CCN(c3ccccn3)CC2)c2c(C)c(C(=O)N3CCN(c4cccc(Cl)c4)CC3)sc2n1	nt	i	12µM	i	i	i
CS(=O)(=O)c1ccc(Cl)c(NC(=O)COC(=O)CNC(=O)c2cccs2)c1	nt	i	i	i	i	i
O=C(NCc1ccc(F)cc1)c1cnn2ccccc12	12.6µM	2µM	?	3.16µM	12µM	?
Cc1ccc(NC(=O)c2cnccn2)nc1	nt	i	i	i	9.53µM	i
COc1ccc2c3c(c(=O)oc2c1)C1O[C@](c2ccsc2)(Cc2cc(C#N)ccc21)O3	nt	i[1.84 µM]	nt	i[1.84 µM]	?	nt
Nc1ccc([N+](=O)[O-])c(N)c1	i	nt	nt	nt	nt	nt
Oc1ccccc1/C=N/NC(=S)NC1CC2CCC1C2 (centres undefined)	nt	2.82µM	?	2µM	26.9µM	i
Cc1cnc(NC(=O)c2nn(C)cc2[N+](=O)[O-])s1	i	i	i	i	i	i
O=C(c1ccco1)N1N=C(c2ccc(Br)cc2)CC1c1ccco1 (centres undefined)	nt	i	11.2µM	i	?	i
O=C1C(=O)N(Cc2ccncc2)C(c2ccccc2F)/C1=C(\O)c1ccc2c(c1)OCCO2 (centres undefined)	nt	i	i	i	i	i
O=C(O)c1cncc(C(=O)O)c1	i[9.22 µM]	nt	nt	nt	nt	nt
CCOc1ccc(NS(=O)(=O)c2ccc3[nH]c4c(c3c2)CCCCC4)cc1	nt	nt	nt	nt	i	nt
Cc1ccc(-c2c3c(nc4sc(C(N)=O)c(N)c24)CCC3)cc1	i	?	?	i	16.9µM	i
COc1ccc(-c2cc(-c3nc4ccccn4c3NCc3ccccc3)ccc2OC)cc1	nt	nt	2.3µM	nt	nt	i
Clc1nccnc1N/N=C/c1ccc(Br)cc1	nt	2µM	?	2µM	9.53µM	?
COc1ccc(CCN2CCCC(CN(C)C(=O)c3ccoc3)C2)cc1 (centres undefined)	nt	2.2µM	?	2.5µM	15µM	16µM
COc1ccc(C(=O)Nc2ccc3c(c2)OCCO3)cc1S(=O)(=O)N1CCOCC1	nt	i	i	i	nt	i
CC(C)n1c2ccccc2c2nnc(SCC(=O)Nc3ccccc3C(=O)O)nc21	i	i	i	i	19µM	i
SMILES	SMN2 splice up	Rab9 prom act	ELG1 repair inh	NPC1 promoter act	FLuc counter	ELG1 genotoxic
CCN(c1ccccc1)S(=O)(=O)c1ccc(Cl)c(C(=O)NCC2CCCO2)c1 (centres undefined)	nt	i	i	i	i	i
O=C(c1cc2ccccc2o1)N(Cc1nnc(-c2ccccc2Cl)o1)C1CC1	nt	i	?	i	30µM	21µM
O=C(COC(=O)c1ccco1)Nc1nc2ccc([N+](=O)[O-])cc2s1	nt	i	i	i	19µM	i
O=C(CCS(=O)(=O)c1cccs1)Nc1ccc(C(=O)NCc2ccc(F)cc2)cc1	i	i	i	i	i	i
CCc1nnc(SCC(=O)Nc2ccc(N3CCOCC3)cc2)n1C	nt	i	?	i	21.3µM	i
COc1ccc(Cl)cc1C(=O)OCC(=O)Nc1sccc1C(N)=O	nt	nt	23µM	nt	nt	i
COc1cc(O)c2c(O)c3c(c4c2c1[C@@]1(C4)C(C)=CCCC1(C)C)[C@H](O)[C@@]1(O)CC(=O)C(C(N)=O)=C(O)[C@]1(O)C3=O	i[9.22 µM]	nt	nt	nt	nt	nt
Cc1ccc(Nc2nc(N)nc(CSc3nccn3C)n2)cc1	13µM	1.6µM	?	2.5µM	9.5µM	2.9µM
Cc1nc2sc(C(N)=O)c(N)c2c(-c2ccc(Br)cc2)c1C(=O)Nc1ccc(Cl)cc1	i	nt	nt	nt	i	nt
COc1ccc(NC(=O)c2nnn(CC(=O)Nc3ccc4c(c3)OCO4)c2N)c(OC)c1	nt	i	?	i	1.9µM	i[9.26 µM]
O=C(Nc1ccc(NC(=O)c2cccs2)cc1)c1cccs1	nt	?	?	?	i	?
CS(=O)(=O)c1ccc(Cl)c(NC(=O)COC(=O)CNC(=O)c2sc3ccccc3c2Cl)c1	nt	i	i	i	15µM	i
CC(=O)c1cccc(NC(=O)c2cc3nc(C)cc(C)n3n2)c1	12.6µM	2µM	?	?	7.57µM	8.2µM
O=C(CN1C(=O)COc2ccc(S(=O)(=O)N3CCOCC3)cc21)N1CCN(c2ccccc2)CC1	nt	nt	nt	nt	i	nt
N#Cc1ccccc1NC(=O)COC(=O)c1ccc2c(c1)OCCO2	i	?	i	i	19µM	i
O=C(Nc1ccc(NC(=O)c2ccccc2F)cc1)c1cccs1	nt	3.5µM	?	?	i	?
CCc1nn(CC(=O)NCCCOC)c(=O)c2cc3occc3n12	i	nt	nt	nt	i	nt
CCn1c(SCC(=O)c2ccc3c(c2)OCCO3)nnc1-c1ccco1	i	i	i	i	8.5µM	i
COc1ccc(NS(=O)(=O)c2ccc(C)c(C(=O)NCC(c3ccco3)N(C)C)c2)cc1 (centres undefined)	nt	i	i	i	i	i
Cc1ccc2oc3c(c(=O)c2c1)C(c1cccc(Br)c1)N(Cc1ccco1)C3=O (centres undefined)	i	i	i	i	i	i
O=C(O)/C=C/c1cnc2ccccc2n1	i	i	i	i	i	i
CCc1ccc(NC(=O)CSc2ccccn2)cc1	i	?	?	i	13µM	i
O=C(CSc1nc2c([nH]c3ccccc32)c(=O)n1-c1cccc(Cl)c1)N1CCc2ccccc21	nt	nt	nt	nt	i	nt
Cc1ccc(-c2noc(-c3nnn(CC(=O)Nc4cccc(C(F)(F)F)c4)c3N)n2)cc1	nt	nt	nt	nt	i	nt
CCOC(=O)c1c(C)[nH]c(C)c1S(=O)(=O)N1CCC(C(=O)N2CCN(c3cccc(C)c3C)CC2)CC1	nt	nt	nt	nt	i	nt
Cc1ccc(C)c(Cn2c(=O)n(Cc3ccco3)c(=O)c3oc4ccccc4c32)c1	nt	nt	nt	nt	i	nt
